PubChem BioAssay AID1159580 (chemical genetic matrix, 2015)
Where “and” joins values, the source holds several entries; their conditions need not be identical. Identical values can stand only once. Screen size: about 5,500 compounds; about 2,000 (36%) were called active. About 18% were inconclusive and are not listed. Rule as the data show it: active = normalized growth mostly below about 0.91 (no sharp cut-off); inconclusive = no clear call, values can overlap the other calls; inactive = mostly above about 0.92. This is one part of the list.

Experiment: chemical genetic growth profiling, strain panel (AID 1159580);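 also: tested at 20 µM; growth read once vehicle control cultures reached saturation at 30 °C; 1 = growth at the plate median or of vehicle wells; lower values mean less growth of the strain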
Conditions: S. cerevisiae deletion strains, growth OD

Measured: normalized growth

O=c1ccc2cc(O)c(O)cc2o1
inactive: locus YAL013W, strain DEP1, hits give low values 1.01 | locus YAL021C, strain ccr4, hits give low values 1.01 | locus YAL026C, strain drs2, hits give low values 0.992 | locus YAL030W, strain snc1, hits give low values 1.03 | locus YBL061C, strain skt5, hits give low values 1 | locus YBR009C, strain hhf1, hits give low values 1.03 | locus YBR021W, strain FUR4, hits give low values 0.974 | locus YBR023C, strain chs3, hits give low values 1 | locus YBR171W, strain sec66, hits give low values 1 | locus YBR229C, strain ROT2, hits give low values 1.01 | locus YBR231C, strain swc5, hits give low values 0.966 | locus YBR279W, strain paf1, hits give low values 1.01 | locus YCL011C, strain gbp2, hits give low values 1.03 | locus YCL016C, strain dcc1, hits give low values 1 | locus YCL029C, strain bik1, hits give low values 0.989 | locus YCL061C, strain MRC1, hits give low values 1 | locus YCL069W, strain vba3, hits give low values 0.999 | locus YCR088W, strain abp1, hits give low values 1.01 | locus YDL005C, strain med2, hits give low values 1.02 | locus YDL035C, strain GPR1, hits give low values 0.999 | locus YDL040C, strain nat1, hits give low values 1.02 | locus YDL074C, strain BRE1, hits give low values 1 | locus YDL101C, strain DUN1, hits give low values 1.01 | locus YDL185W, strain tfp1, hits give low values 0.987 | locus YDL192W, strain arf1, hits give low values 0.991 | locus YDR001C, strain nth1, hits give low values 0.994 | locus YDR069C, strain doa4, hits give low values 1.03 | locus YDR101C, strain arx1, hits give low values 0.98 | locus YDR137W, strain rgp1, hits give low values 0.913 | locus YDR159W, strain sac3, hits give low values 0.968 | locus YDR162C, strain NBP2, hits give low values 1.01 | locus YDR195W, strain ref2 1.01 | locus YDR297W, strain sur2, hits give low values 1.01 | locus YDR318W, strain mcm21, hits give low values 0.996 | locus YDR334W, strain swr1, hits give low values 1 | locus YDR335W, strain msn5, hits give low values 0.99 | locus YDR388W, hits give low values 0.996 | locus YDR392W, strain spt3, hits give low values 1.01 | locus YDR502C, strain sam2, hits give low values 0.997 | locus YEL003W, strain gim4, hits give low values 1.03 | locus YEL037C, strain rad23, hits give low values 1 | locus YEL061C, strain CIN8 (second series), hits give low values 0.997 | locus YEL061C, strain CIN8, hits give low values 1.01 | locus YER015W, strain faa2, hits give low values 0.993 | locus YER016W, strain bim1, hits give low values 0.975 | locus YER110C, hits give low values 0.991 | locus YER111C, strain swi4, hits give low values 0.99 | locus YER155C, strain BEM2 (second series), hits give low values 1.1 | locus YER155C, strain BEM2, hits give low values 1 | locus YER167W, strain BCK2, hits give low values 1.01 | locus YFR010W, strain ubp6, hits give low values 1 | locus YGL078C, strain dbp3, hits give low values 0.984 | locus YGL086W, strain mad1, hits give low values 0.987 | locus YGL167C, strain pmr1, hits give low values 0.998 | locus YGL173C, strain kem1, hits give low values 0.975 | locus YGL227W, strain vid30, hits give low values 0.999 | locus YGL240W, strain doc1, hits give low values 1.05 | locus YGL248W, strain PDE1, hits give low values 1.01 | locus YGL253W, strain hxk2, hits give low values 0.984 | locus YGR078C, strain PAC10, hits give low values 1.01 | locus YGR135W, strain pre9, hits give low values 0.987 | locus YGR252W, strain gcn5, hits give low values 0.942 | locus YHR013C, strain ard1, hits give low values 1.01 | locus YHR027C, strain rpn1, hits give low values 0.973 | locus YHR030C, strain SLT2, hits give low values 1.01 and 0.971 | locus YHR079C, strain IRE1 (second series), hits give low values 0.99 | locus YHR079C, strain IRE1, hits give low values 0.976 | locus YHR094C, strain hxt1, hits give low values 0.996 | locus YHR129C, strain ARP1, hits give low values 1.01 | locus YHR142W, strain chs7, hits give low values 0.979 | locus YHR200W, strain rpn10, hits give low values 0.99 | locus YIL066C, strain RNR3, hits give low values 1.01 | locus YIL073C, strain SPO22, hits give low values 0.976 | locus YIL125W, strain kgd1, hits give low values 0.984 | locus YIR030C, strain dcg1, hits give low values 0.996 | locus YJL092W, strain hpr5, hits give low values 1.01 | locus YJL095W, strain BCK1 (second series), hits give low values 1.02 | locus YJL095W, strain BCK1, hits give low values 1.02 and 0.993 | locus YJL115W, strain asf1, hits give low values 1.01 | locus YJL129C, strain trk1, hits give low values 0.973 | locus YJL134W, strain LCB3, hits give low values 1.02 | locus YJL154C, strain vps35, hits give low values 1.01 | locus YJL164C, strain tpk1, hits give low values 1.02 | locus YJL166W, strain qcr8, hits give low values 1.02 | locus YJL168C, strain set2, hits give low values 0.985 | locus YJL187C, strain SWE1 (second series), hits give low values 1.02 | locus YJR043C, strain POL32, hits give low values 1.02 | locus YJR066W, strain TOR1, hits give low values 0.978 | locus YKL009W, strain mrt4, hits give low values 1.01 | locus YKL068W, hits give low values 1 | locus YKL085W, strain MDH1 (second series), hits give low values 1 | locus YKL085W, strain MDH1, hits give low values 1 | locus YKL160W, strain elf1, hits give low values 0.961 | locus YKL190W, strain CNB1, hits give low values 1.01 | locus YKR001C, strain vps1, hits give low values 0.953 | locus YKR026C, strain gcn3, hits give low values 0.997 | locus YKR091W, strain srl3, hits give low values 1 | locus YLL001W, strain dnm1, hits give low values 1.02 | locus YLL026W, hits give low values 0.999 | locus YLL041C, strain sdh2, hits give low values 0.995 | locus YLR027C, strain aat2, hits give low values 1 | locus YLR039C, strain RIC1, hits give low values 1 | locus YLR058C, strain SHM2, hits give low values 1.02 | locus YLR102C, strain apc9, hits give low values 0.987 | locus YLR113W, strain HOG1, hits give low values 0.957 | locus YLR221C, strain rsa3, hits give low values 1.02 | locus YLR258W, strain gsy2, hits give low values 0.994 | locus YLR262C, strain YPT6 (second series), hits give low values 1.05 | locus YLR262C, strain YPT6, hits give low values 1.01 | locus YLR268W, strain sec22, hits give low values 0.972 | locus YLR320W, strain mms22, hits give low values 1.04 | locus YLR330W, strain CHS5, hits give low values 1.02 | locus YLR342W, strain FKS1 (second series), hits give low values 0.965 | locus YLR342W, strain FKS1, hits give low values 1.02 | locus YLR357W, strain rsc2, hits give low values 0.994 | locus YLR370C, strain arc18, hits give low values 1.01 | locus YLR371W, strain rom2, hits give low values 0.982 | locus YLR384C, strain iki3, hits give low values 1 | locus YLR418C, strain cdc73, hits give low values 0.953 | locus YML016C, strain PPZ1, hits give low values 1.02 | locus YML032C, strain rad52, hits give low values 1 | locus YML120C, strain ndi1, hits give low values 1.01 | locus YML124C, strain tub3, hits give low values 0.996 | locus YMR058W, strain fet3, hits give low values 0.97 | locus YMR078C, strain ctf18, hits give low values 0.989 | locus YMR125W, strain sto1, hits give low values 1.02 | locus YMR129W, hits give low values 1 | locus YMR205C, strain PFK2, hits give low values 1.02 | locus YMR223W, strain ubp8, hits give low values 0.985 | locus YMR231W, strain pep5, hits give low values 1 | locus YMR263W, strain SAP30, hits give low values 1 | locus YMR307W, strain GAS1, hits give low values 0.983 | locus YNL067W, strain RPL9B, hits give low values 0.989 | locus YNL071W, strain lat1, hits give low values 1.01 | locus YNL183C, strain NPR1, hits give low values 0.921 | locus YNL209W, strain ssb2, hits give low values 1 | locus YNL233W, strain BNI4, hits give low values 1.01 | locus YNL248C, strain rpa49, hits give low values 1.03 | locus YNL250W, strain rad50, hits give low values 1.01 | locus YNL271C, strain bni1, hits give low values 0.99 | locus YNL298W, strain CLA4, hits give low values 0.994 | locus YNL307C, strain MCK1, hits give low values 0.984 | locus YNL322C, strain KRE1 (second series), hits give low values 1 | locus YNL322C, strain KRE1, hits give low values 1.01 | locus YNR049C, strain mso1, hits give low values 1.01 | locus YNR052C, strain pop2, hits give low values 0.983 | locus YOL006C, strain TOP1, hits give low values 1.01 | locus YOL012C, strain htz1 0.571 | locus YOL147C, strain pex11, hits give low values 0.997 | locus YOR001W, strain rrp6, hits give low values 1.03 | locus YOR061W, strain CKA2, hits give low values 1.02 | locus YOR069W, strain VPS5, hits give low values 1.01 | locus YOR070C, strain gyp1, hits give low values 1 | locus YOR080W, strain dia2, hits give low values 1 | locus YOR083W, strain WHI5, hits give low values 0.942 | locus YOR106W, strain vam3, hits give low values 0.913 | locus YOR136W, strain idh2, hits give low values 0.993 | locus YOR144C, strain elg1, hits give low values 0.983 | locus YOR184W, strain ser1, hits give low values 0.992 | locus YOR231W, strain MKK1, hits give low values 0.98 | locus YOR265W, strain rbl2, hits give low values 0.989 | locus YOR270C, strain vph1, hits give low values 1.06 | locus YOR290C, strain snf2, hits give low values 1 | locus YOR316C, strain cot1, hits give low values 0.998 | locus YPL051W, strain arl3, hits give low values 1 | locus YPL055C, strain LGE1, hits give low values 0.99 | locus YPL078C, strain atp4, hits give low values 0.986 | locus YPL106C, strain sse1, hits give low values 0.983 | locus YPL240C, strain hsp82, hits give low values 1 | locus YPL256C, strain CLN2, hits give low values 1 | locus YPR119W, strain clb2, hits give low values 0.994 | locus YPR141C, strain kar3, hits give low values 0.993 | locus YPR163C, strain tif3, hits give low values 1 | locus YPR167C, strain met16, hits give low values 0.993 | strain wtn01, hits give low values 0.979
